Experiment [1] in a line: NS1 protein of Zika virus - qHTS assay to identify small molecule inhibitors in human HEK 293 cells (AID 1347053). Further: nearly all actives have a fitted effect of over 55% in size. Further: potency means the concentration at half of the fitted maximal effect. The procedure, abridged: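 Compound-treated (1 h pre-infection) HEK 293 cells infected with ZIKV MR766, MOI = 0.5; after 24 h at 37 C, NS1 read by TR-FRET; data normalized to uninfected and infected controls.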
A general note: In qHTS, concentration-response curves come from the screen itself.

Experiment [2] addresses Parathyroid hormone/parathyroid hormone-related peptide receptor (Homo sapiens) (UniProt Q03431). In words: qHTS for PTHR1 Agonists: Optimization Screen against the NCGC LOPAC library (AID 1347079).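 Further: GloSensor cAMP luminescence in HEK-293 GP2 cells expressing human PTHR1 with IBMX.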 In outline: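 HEK-293 GP2 cells, PTHR1 + GloSensor cAMP; 3000 cells/well, o/n. Luciferin + IBMX 0.5mM each (stock), 1 hr 37C. Cpd titration, 1 hr 37C. Lum after 15 min RT. Ctrl M-PTH(1-15) top 10uM.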

Experiment [3] in a line: qHTS of pediatric cancer cell lines to identify multiple opportunities for drug repurposing: Primary screen for TC32 cells (AID 1347089). Further: nearly all actives have a fitted effect of over 60% in size. The procedure, abridged: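 In the primary qHTS, MIPE compounds were tested at 11 concentrations (0.78 nM to 46 µM) and NPC compounds at 8 (0.59 nM to 46 µM) on TC32 cells for 48 h. CellTiter-Glo luminescence gave viability.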
Experiment [4] can be described thus: qHTS of pediatric cancer cell lines to identify multiple opportunities for drug repurposing: Primary screen for DAOY cells (AID 1347090). Further: nearly all actives have a fitted effect of over 55% in size. Further: potency means the concentration at half of the fitted maximal effect. In outline:
(§1)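 Eight- or eleven-point concentration series, 48 h treatment at 37 degrees C in growth media; readout CellTiter-Glo luminescence. Potency and efficacy were taken from the concentration-response curves.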

A short description of experiment [5]: qHTS of pediatric cancer cell lines to identify multiple opportunities for drug repurposing: Primary screen for SJ-GBM2 cells (AID 1347091). Further: potency means the concentration at half of the fitted maximal effect. In outline:
as §1

The nature of experiment [6]: qHTS of pediatric cancer cell lines to identify multiple opportunities for drug repurposing: Primary screen for SK-N-MC cells (AID 1347093). Further: potency means the concentration at half of the fitted maximal effect. In outline: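 Metabolically active cells were quantified by ATP-dependent luminescence (CellTiter-Glo, 15 min at room temperature) following 48 h treatment. Cells had been plated at 500-1,000 per well and settled for 5 h beforehand.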

A short description of experiment [7]: qHTS of pediatric cancer cell lines to identify multiple opportunities for drug repurposing: Primary screen for A673 cells (AID 1347092). Further: nearly all actives have a fitted effect of over 45% in size. Further: potency means the concentration at half of the fitted maximal effect. In outline:
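48 h compound exposure, A673, 500-1,000 cells/well, 37 degrees C/5% CO2. MIPE: 11-point, 0.78 nM-46 µM; NPC: 8-point, 0.59 nM-46 µM (final). Readout CellTiter-Glo luminescence after 15 min RT.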

The target in experiment [8] is T1, Tyrosine-protein phosphatase non-receptor type substrate 1 (Homo sapiens) + Leukocyte surface antigen CD47 (Homo sapiens) (UniProt P78324+Q08722). In words: CD47-SIRPalpha protein protein interaction - LANCE assay qHTS validation (AID 1347057; active means well fitted curve in the direction sought with a large enough effect in the signal ratio, with a control signal flat, not every such curve was filed as active; the % refers to the signal ratio; further: series mostly up to about 38 µM). The procedure, abridged:
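Inhibition of soluble CD47/SIRPalpha ectodomain association by titrated compounds, measured as 665/615 nm time-resolved FRET ratio after sequential 30 min room-temperature incubations.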
A general note: Time-resolved FRET reads energy transfer from a long-lived donor to a nearby acceptor.

Experiment [9] deals with T1, Tyrosine-protein phosphatase non-receptor type substrate 1 (Homo sapiens) + Leukocyte surface antigen CD47 (Homo sapiens). Put plainly: CD47-SIRPalpha protein protein interaction - HTRF assay qHTS validation (AID 1347058; active means well fitted curve in the direction sought with a large enough effect in the signal ratio, not every such curve was filed as active; the % refers to the signal ratio; further: series mostly up to about 38 µM). In outline:
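Soluble extracellular domains (6His-CD47, Avi-tag-biotinylated SIRPalpha) in PBS pH 7.4 with 0.05% IGEPAL CA-630. Compounds were preincubated 30 min at RT with CD47 and anti-His-Eu, then SIRPalpha and SAV-XL665 were added. TR-FRET 665/615 ratio.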

Experiment [10] shares this target. In words: CD47-SIRPalpha protein protein interaction - Alpha assay qHTS validation (AID 1347059).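 Further: bead proximity luminescence from CD47 binding SIRPalpha after compound preincubation with SIRPalpha.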 In outline:
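In PBS (pH 7.4) with 0.05% IGEPAL CA-630, compound is preincubated with biotin-Avi-SIRPalpha ectodomain before His-CD47 ectodomain and affinity beads are added. Light-protected room-temperature incubations; AlphaScreen readout.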

Inconclusive results are not listed. Activity calls are given as the source filed them. Unless noted, the call rests on the fitted dose curve; in most records, active means well fitted curve in the direction sought with a large enough effect; inconclusive means small, poorly fitted or top-dose-only effect, or another doubt; inactive means no such curve, though single readings can be large; an effect the other way counts as inactive or inconclusive.

T1 sequence (P78324 whole entry, looked up, the tested form may be a part): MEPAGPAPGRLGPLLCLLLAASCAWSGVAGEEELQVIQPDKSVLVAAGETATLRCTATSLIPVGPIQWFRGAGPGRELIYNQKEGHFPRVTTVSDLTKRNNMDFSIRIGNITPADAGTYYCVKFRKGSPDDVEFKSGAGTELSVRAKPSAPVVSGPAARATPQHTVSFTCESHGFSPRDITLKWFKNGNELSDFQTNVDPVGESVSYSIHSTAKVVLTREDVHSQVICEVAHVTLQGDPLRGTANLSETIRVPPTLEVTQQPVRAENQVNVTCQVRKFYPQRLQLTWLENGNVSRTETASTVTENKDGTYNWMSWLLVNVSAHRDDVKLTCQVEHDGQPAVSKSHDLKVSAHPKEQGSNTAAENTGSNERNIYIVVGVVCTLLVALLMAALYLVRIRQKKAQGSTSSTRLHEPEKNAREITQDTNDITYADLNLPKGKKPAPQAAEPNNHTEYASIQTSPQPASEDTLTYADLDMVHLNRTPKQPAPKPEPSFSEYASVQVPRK
T1 sequence (Q08722 whole entry, looked up, the tested form may be a part): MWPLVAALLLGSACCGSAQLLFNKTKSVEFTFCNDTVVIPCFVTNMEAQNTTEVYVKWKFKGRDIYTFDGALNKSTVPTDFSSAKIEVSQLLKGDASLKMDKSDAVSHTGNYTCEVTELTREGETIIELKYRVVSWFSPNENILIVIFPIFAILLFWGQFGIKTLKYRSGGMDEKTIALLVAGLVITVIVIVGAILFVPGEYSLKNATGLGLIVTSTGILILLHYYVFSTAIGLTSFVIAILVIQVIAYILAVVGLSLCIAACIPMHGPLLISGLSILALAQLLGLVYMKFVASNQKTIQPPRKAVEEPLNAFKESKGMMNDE
Parathyroid hormone/parathyroid hormone-related peptide receptor (Homo sapiens), sequence (Q03431 whole entry, looked up): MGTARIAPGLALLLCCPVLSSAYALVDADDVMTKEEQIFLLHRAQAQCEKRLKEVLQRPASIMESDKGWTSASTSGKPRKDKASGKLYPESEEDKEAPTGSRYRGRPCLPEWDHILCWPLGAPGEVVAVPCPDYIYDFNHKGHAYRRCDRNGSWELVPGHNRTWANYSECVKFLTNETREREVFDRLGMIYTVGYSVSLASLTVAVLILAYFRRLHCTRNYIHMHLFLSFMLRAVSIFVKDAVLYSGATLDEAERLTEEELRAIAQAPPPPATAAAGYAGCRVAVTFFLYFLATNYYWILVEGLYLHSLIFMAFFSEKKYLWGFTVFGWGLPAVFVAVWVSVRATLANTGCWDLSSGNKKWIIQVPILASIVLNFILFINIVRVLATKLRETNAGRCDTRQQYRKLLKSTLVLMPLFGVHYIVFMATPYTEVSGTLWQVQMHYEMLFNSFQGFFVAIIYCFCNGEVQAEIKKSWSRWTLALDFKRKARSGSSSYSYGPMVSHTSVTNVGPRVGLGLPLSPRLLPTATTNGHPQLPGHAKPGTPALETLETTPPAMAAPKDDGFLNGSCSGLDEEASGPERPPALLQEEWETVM

On to `CC(C)[C@H](CO)Nc1nc(Nc2ccc(C(=O)O)c(Cl)c2)c2ncn(C(C)C)c2n1`, for which the Potency entry in experiment [1] is “inactive”.
In the case of `Cc1cccc(C)c1OCC(C)N` (stereo not given), the Potency entry in experiment [1], in experiment [3], in experiment [4], in [5] and in experiment [6] was “inactive” each time. Besides, the outcome in experiment [2] was inactive.
On to `COC(=O)[C@@H]1[C@H]2C[C@H]3c4[nH]c5ccccc5c4CCN3C[C@@H]2CC[C@@H]1O`, for which the Potency result in experiment [1], in experiment [3], in experiment [4], in experiment [5], in experiment [7] and in experiment [6] was “inactive” each time. The compound was called inactive in [2].
For `CCN1CCC[C@H]1CNC(=O)c1cc(S(N)(=O)=O)ccc1OC`, the Potency result in [1], in [3], in experiment [4], in experiment [5], in experiment [7] and in experiment [6] was “inactive” each time. The outcome in experiment [8], in experiment [9], in experiment [10] and in experiment [2] was inactive.
Consider `O=C(O)c1c(Cl)c(Cl)c(Cl)c(Cl)c1-c1c2cc(I)c(=O)c(I)c-2oc2c(I)c(O)c(I)cc12`, for which, in experiment [1], the Potency result is “inactive”.
Turning to `CCN(CC)CCNC(=O)c1ccc(N)cc1`, the Potency result in experiment [1], in [3], in [4], in [5], in experiment [7] and in experiment [6] was “inactive” each time. The result in experiment [8], in experiment [9], in [10] and in [2] was inactive.
Turning to `CCN(CC)CCOC(=O)c1ccc(N)cc1`, the Potency result in experiment [1], in experiment [5] and in experiment [6] was “inactive” in each case. Also, the result in [8], in [9], in experiment [10] and in experiment [2] was inactive.
Regarding `CC1(C)CCC2=C(O1)c1ccccc1C(=O)C2=O`, the Potency result in experiment [1] and in experiment [3] was “inactive” each time. Moreover, the outcome in [8], in [10] and in experiment [2] was inactive. In addition, the Potency in [6] was 23.5 µM (active).
Consider `CCN(CC)C(=O)c1ccc(O)c(OC)c1`, for which the Potency entry in [1], in experiment [3], in experiment [4], in experiment [5] and in experiment [6] was “inactive” in each case. Moreover, the outcome in experiment [8], in [9], in [10] and in [2] was inactive.
As for `O=C(O)CCc1nc(-c2ccccc2)c(-c2ccccc2)o1`, the Potency entry in experiment [1], in [3], in [4], in experiment [5], in experiment [7] and in experiment [6] was “inactive” each time. For the same compound, the result in experiment [8], in [9], in experiment [10] and in [2] was inactive.
Turning to `CC(=O)O[C@]1(C(C)=O)CC[C@H]2[C@@H]3C=C(Cl)C4=CC(=O)[C@@H]5C[C@@H]5[C@]4(C)[C@H]3CC[C@@]21C`, the Potency result in [1], in [3] and in experiment [5] was “inactive” in each case. Besides, the result in experiment [8], in experiment [9], in experiment [10] and in experiment [2] was inactive.
As to `O=C1NCC2(CCN(CCc3ccccc3)CC2)O1`, the Potency result in experiment [1], in [3], in [4], in experiment [5], in experiment [7] and in experiment [6] was “inactive” each time. For the same compound, the outcome in experiment [8], in experiment [9], in experiment [10] and in experiment [2] was inactive.
For the compound `CN(C)CCC(c1ccccc1)c1ccccn1` (stereo not given), the Potency result in experiment [1], in experiment [3], in experiment [4], in experiment [5] and in experiment [6] was “inactive” throughout. Also, the result in experiment [8], in experiment [9], in experiment [10] and in experiment [2] was inactive.
For `c1ccc2c(-c3cnn4cc(-c5ccc(N6CCNCC6)cc5)cnc34)ccnc2c1`, the Potency in experiment [1] is 4.18 µM (active). In addition, the Potency result in experiment [3] is “inactive”.
Take `CCCCC1C(=O)N(c2ccccc2)N(c2ccccc2)C1=O`: the Potency entry in [1], in experiment [3], in experiment [4], in experiment [5] and in experiment [7] was “inactive” in each case. For the same compound, the outcome in [2] was inactive.
`NCCS`: the Potency result in [1], in [3], in experiment [4], in experiment [5], in [7] and in experiment [6] was “inactive” throughout. The result in experiment [8], in experiment [9], in [10] and in [2] was inactive.
For `O=C1NC(=O)C(=Cc2cccc(C(F)(F)F)c2)S1`, the Potency result in [1] is “inactive”.
On to `CC/C(=C(\c1ccccc1)c1ccc(OCCN(C)C)cc1)c1ccccc1`, for which the Potency entry in [1] and in experiment [4] was “inactive” in each case. Further, the compound was classed as inactive in experiment [2]. Also, the Potency in [6] is 16.8 µM (active).
As for `COc1ccc2c3c1OC1C[C@@H](O)C=C[C@@]31CCN(C)C2` (stereo not given in full), the Potency entry in experiment [1] and in experiment [3] was “inactive” in each case.
Turning to `C[N+](C)(C)CCCCCC[N+](C)(C)C`, the Potency entry in experiment [1], in experiment [3], in experiment [4], in experiment [5], in experiment [7] and in [6] was “inactive” in each case. In addition, the outcome in experiment [8], in experiment [9], in [10] and in experiment [2] was inactive.
As to `CCn1cc(C(=O)O)c(=O)c2ccc(C)nc21`, the Potency entry in experiment [1], in [3], in experiment [4], in [5] and in experiment [6] was “inactive” in each case. The result in experiment [8], in experiment [9], in [10] and in [2] was inactive.
In the case of `O=C(NCCN1CCOCC1)c1ccc(Cl)cc1`, the Potency entry in experiment [1], in experiment [3], in experiment [4], in [5], in experiment [7] and in experiment [6] was “inactive” in each case. Further, the result in experiment [8], in experiment [9], in experiment [10] and in experiment [2] was inactive.
For `CCCNC(=O)NS(=O)(=O)c1ccc(Cl)cc1`, the Potency entry in [1], in experiment [3], in experiment [4], in [5] and in experiment [7] was “inactive” throughout. The result in [8], in experiment [9], in [10] and in [2] was inactive.
Take `O=c1cc(-c2ccc(O)cc2)oc2cc(O)cc(O)c12`: the Potency result in [1] and in experiment [3] was “inactive” throughout. Besides, the outcome in [8], in experiment [10] and in experiment [2] was inactive. For the same compound, the Potency in experiment [4] is 14.8 µM (active); in experiment [5] it was 1.32 µM (active); in [7] it was 1.18 µM (active).
`COc1cccc(-c2cc(=O)c3ccccc3o2)c1N`: the Potency result in experiment [1] and in experiment [5] was “inactive” in each case. In addition, the outcome in [8], in experiment [10] and in experiment [2] was inactive. Besides, the Potency in [6] is 0.662 µM (active).
For the compound `Clc1ccc(C(c2ccc(Cl)cc2)n2cc[n+](CC(OCc3ccc(Cl)cc3Cl)c3ccc(Cl)cc3Cl)c2)cc1` (stereo not given), the values for the Potency in [1], in [5] and in experiment [6] were 11.8 µM (active), 23.5 µM (active) and 7.43 µM (active), respectively. Besides, the result in [10] and in [2] was inactive.

The values are drawn from PubChem BioAssay (NCATS).
